# High-throughput results: PubChem BioAssay, several laboratories
# An excerpt weighted towards active compounds, which were near 4.1% of everything screened.
# IDE inh: human IDE inhibitors in live cells, primary screen, fluorescence polarization, HEK cells, FAbetaB substrate; Insulin-degrading enzyme (Homo sapiens), P14735; FAbetaB cleavage; inhibition, % at 5.59 µM; 320,000 compounds, 0.41% hits; AID 434962, 2010;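 active means percent inhibition above the average of all tested compounds plus 3 SD, set per screening campaign, cut at about 16% in these data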;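 further: IDE supplied by intact live HEK cells; FP after avidin binding of uncleaved biotin substrate so inhibition keeps polarization high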
# CaV13 FRET inh: Disruptors of the CACNA1D IQ motif to Ca2+-dependent inactivation inhibitor domain association, primary screening, Förster resonance energy transfer in intact living …; HEK cells, CFP/YFP FRET ICDI-IQ, plate reader, 10 min; percent FRET-ratio fall versus neutral wells; inhibition, % at 12.3 µM; 340,000 compounds, 0.098% hits;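 active means mean replicate inhibition of at least 30% and at least 1% of replicates passing that level; inconclusive means only one of the two criteria is met; inactive means neither criterion is met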
# PolyA inhibitor: polyadenylation inhibitors in yeast reporter cells, primary screen, luminescence, S. cerevisiae; S. cerevisiae SKY197-pL101 polyadenylation reporter, beta-gal luminescence; efflux-impaired pdr1/pdr3 knockout yeast; score 100 = 6 SD above DMSO; activity score, % at 12 µM; 300,000 compounds, 0.02% hits;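 active means lowest replicate activity score at least 50, where 100 means six control SD above control mean; inconclusive means lowest score under 50 but half or more replicates reach 50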;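 further: yeast exposed to compound for 9 h at 30 °C; higher score means more reporter readthrough which indicates perturbed polyadenylation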
# M18AAP inhibitor: PfM18AAP inhibitors, malaria aminopeptidase, primary screen, biochemical, QFRET, recombinant enzyme; 290,000 compounds, 1.2% hits; H-Glu-NHMec fluorogenic cleavage; M18 aspartyl aminopeptidase (Plasmodium falciparum 3D7); inhibition, % at 7.35 µM;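 active means inhibition above the campaign mean inhibition over all tested compounds plus 3 SD, cut at about 28% in these data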
# ALR inh: inhibitors of human ALR sulfhydryl oxidase, primary screen, biochemical, H2O2 detection, HRP-luminol luminescence, single point; purified ALR, DTT oxidation; 290,000 compounds, 3.8% hits; inhibition, % (concentration not given with the values); FAD-linked sulfhydryl oxidase ALR (Homo sapiens), P55789;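 active means mean replicate inhibition above about 79%, with every replicate also reaching it, limit read from the data; inconclusive means only one of the two criteria met; inactive means mean below limit and not every replicate reaching it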
# Target sequence (P55789 whole entry, looked up): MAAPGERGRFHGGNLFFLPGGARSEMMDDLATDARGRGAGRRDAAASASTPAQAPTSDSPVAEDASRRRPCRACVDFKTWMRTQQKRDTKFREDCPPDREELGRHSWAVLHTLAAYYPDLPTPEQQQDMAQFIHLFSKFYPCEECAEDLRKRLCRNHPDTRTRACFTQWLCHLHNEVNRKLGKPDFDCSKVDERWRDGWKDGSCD
# IDE cell activ: human IDE activators in live cells, primary screen, fluorescence polarization, HEK cells, FAbeta-B substrate | FAbeta-B cleavage; 0% vehicle, 100% cell-free pure enzyme wells | activation, % at 5.96 µM | 340,000 compounds, 0.073% hits | Insulin-degrading enzyme (Homo sapiens), P14735;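 active means activation above the mean of all tested compounds plus 3 SD, set per screening campaign, cut at about 17% in these data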
# Numbers stand for hits; – = inactive; ? = inconclusive; · = no result given.
SMILES,IDE inh,CaV13 FRET inh,PolyA inhibitor,M18AAP inhibitor,ALR inh,IDE cell activ
Cc1c(NC(=O)COC(=O)c2ccccc2O)c(=O)n(-c2ccccc2)n1C,·,–,·,·,·,·
CCC(=O)NC(Nc1ccccn1)(C(=O)OC)C(F)(F)F (stereo unspecified),–,–,–,–,–,–
COc1ccc(C(=O)C(=NNc2ccccc2)c2ccc(OC)cc2)cc1,·,–,·,·,·,–
Cc1ccc(C)c(N2CCN(C(=O)CCS(=O)(=O)c3ccc4c(c3)CCN4C(=O)C3CC3)CC2)c1,–,–,–,–,–,–
Cc1ccc(S(=O)(=O)N2C[C@H]3[C@H]4C(=O)N(C)C(=O)[C@H]4CC(=O)[C@H]3[C@@H]2c2ccccc2Cl)cc1,·,–,·,·,·,·
O=C(CSc1ccc2c(c1)OCCO2)Nc1ccc(N2CCOCC2)cc1,–,–,–,–,–,–
O=C1ON=C(c2ccccc2)/C1=C/c1ccc(OS(=O)(=O)c2ccccc2)cc1,–,–,·,–,–,–
O=C(CSCc1ccc(Cl)cc1)Nc1ccc(O)cc1C(=O)O,–,–,–,–,96,–
CCOc1ccccc1N1CC(C(=O)Nc2ccccc2N2CCCC2)CC1=O (stereo unspecified),–,–,–,·,88,–
CC1CCCN(C(=S)Nc2ccc(F)cc2)C1 (stereo unspecified),–,–,–,–,–,–
COc1ccc(NC(=O)CCC(=O)OCc2ccc([N+](=O)[O-])cc2)cc1,–,–,–,–,–,–
Cc1cc(C)cc(N(CC(=O)NCc2ccco2)S(=O)(=O)c2c(C)noc2C)c1,–,–,–,–,85.7,–
Cc1ccc(C)c(C(=O)CN2C(=O)C(=O)N(C3CCCC3)C2=O)c1,–,–,·,·,–,–
O=[N+]([O-])c1cccnc1N1CCN(c2ccc(F)cc2)CC1,–,·,–,–,98.4,–
NC(=O)c1sc2nc(N3CCOCC3)c3c(c2c1N)CCCC3,–,·,–,–,–,–
CCn1c(SCc2nc3ccccc3s2)nnc1-c1ccccc1,–,–,–,–,94,–
CCN(c1ccccc1)S(=O)(=O)c1ccc(Cl)c(NC(=O)COC(=O)c2ccc[n+]([O-])c2)c1,–,–,–,–,·,–
O=S(=O)(Nc1ccc(N2CCOCC2)cc1)c1ccc(F)cc1,–,·,–,–,?,–
COc1cc(/C=N/NC(=O)c2ccc(CSc3nncn3C)cc2)ccc1OCC(=O)N1CC(C)OC(C)C1 (stereo unspecified),–,–,–,–,–,–
CC(=O)Nc1ccc(NC(=O)CSc2nnc3ccc(-c4cccnc4)nn23)cc1,–,–,–,·,–,–
C[C@@H]1CC=C[C@H]2[C@H]1C(=O)N(Cc1ccccc1)[C@H]2c1ccc(F)c(-c2ccc(N(C)C)cc2)c1,–,–,–,·,·,–
Cn1c(=S)[nH]c2cccnc21,–,–,–,–,97,–
N#CC(C#N)=Cc1ccc(OC(=O)c2ccccn2)cc1,–,–,–,–,96.8,–
CCc1ccccc1Nc1nc(N)nc(CSCC(=O)c2cc(C)n(C)c2C)n1,–,–,–,–,98,–
CC[C@@]1(c2ccccc2OC)C(=O)N(C(=O)OC)N1C(=O)OC,–,·,–,–,·,–
SMILES,IDE inh,CaV13 FRET inh,PolyA inhibitor,M18AAP inhibitor,ALR inh,IDE cell activ
OCCN(CCO)CC(O)CN1c2ccccc2Sc2ccccc21 (stereo unspecified),–,·,–,–,99,–
O=C(NC(=S)N1CCN(c2ccc(O)cc2)CC1)c1ccco1,–,–,·,·,99.0,–
O=C(NCC1CCN(C(=O)C(=O)c2cc3ccccc3o2)CC1)c1ccc2c(c1)OCCCO2,·,–,·,·,·,·
S=C(NCCCc1ccccc1)Nc1ccccc1,·,–,·,–,–,–
CCc1noc(C)c1C(=O)N1CCCC(Nc2cccc(F)c2)C1 (stereo unspecified),·,–,·,·,·,·
CC(C)n1cc(C(=O)N2CCCC(N3CCN(c4cccc(Cl)c4)CC3)C2)cn1 (stereo unspecified),·,–,–,–,89,–
COc1cccc(/C=C2\SC(=S)N(NC(=O)c3ccncc3)C2=O)c1,–,–,–,–,96,–
COc1ccccc1CNC(=O)CN1C(=O)NC(c2ccccc2)(c2ccc(C)c(C)c2)C1=O (stereo unspecified),·,–,·,·,·,–
Cc1ccc2nc(-c3cccc(N)c3)[nH]c2c1,–,–,–,–,98.6,–
COc1ccc(N2CCN(c3ccc(C(=O)O)cc3[N+](=O)[O-])CC2)cc1,–,–,–,–,79,–
N#CC1=C(N)n2c(s/c(=C\c3cccs3)c2=O)=C(C#N)C1c1cccs1 (stereo unspecified),–,–,–,–,99,–
O=C(NC1CCCCCC1)c1ccc(Br)o1,–,–,–,–,–,–
Cc1ccc(C(C(=O)NC2CCCC2)N(C(=O)CCC(=O)Nc2cc(C)on2)c2ccccc2)cc1 (stereo unspecified),–,–,–,–,·,–
COc1ccc(NC(NC(=O)c2ccc(OC)cc2)C(Cl)(Cl)Cl)cc1 (stereo unspecified),–,–,–,–,98.1,–
CC1CC(C)CN(C(=O)c2ccc(-c3ccc([N+](=O)[O-])cc3)o2)C1 (stereo unspecified),–,–,–,·,89,–
Cc1ccc(C(=O)Nc2ccccc2C(=O)O)cc1S(=O)(=O)Nc1ccc(Br)cc1,–,–,–,·,98.3,–
CC(=O)Nc1ccc(NC(=O)c2ccccc2Br)cc1,·,–,·,·,·,·
CCC(C)(C)NC(=O)C(c1ccccc1Cl)N(C(=O)CCC(=O)Nc1cc(C)on1)C(C)(C)C (stereo unspecified),–,–,–,–,–,–
CC(C)(C)CNc1cc(N2CCOCC2)ccc1[N+](=O)[O-],–,–,–,–,–,–
COc1ccc(CNc2nc3ccccc3n2CCN2CCCCC2)cc1,–,–,–,–,97,–
Cc1cc(C)nc(Sc2c(C)nn(-c3ccccc3)c2C)n1,–,–,–,–,79.7,–
CCN1CCN(C(=O)c2ccc3c(c2)N(Cc2ccc(C)cc2)CCS3)CC1,–,–,–,–,99,–
CCn1c(-c2cc(Br)cc(OC)c2O)nc2cc(S(=O)(=O)N(C)C)ccc21,–,–,–,–,90.7,–
Cc1cc(Br)cc(C)c1OCCCCN(C)C,–,–,–,–,93,–
Cc1c(O)ccc2c(CN3CCOCC3)cc(=O)oc12,–,–,–,–,88.1,–
